Here are results for 53 molecules from ChEMBL document CHEMBL4513216, “Probing the Open Global Health Chemical Diversity Library for Multistage-Active Starting Points for Next-Generation Antimalarials” (ACS Infect Dis, 2020).

About 8,600 (12%) of roughly 69,000 compounds showed an effect of 50% or more. The full list was thinned out, with strong results kept by preference.

The assay relates to Plasmodium berghei. As to the kind of experiment: Screen against P. berghei liver stage (PbLuc), transformed with Luciferase, at 10uM. It counts as functional, HepG2. The conditions noted are these: tested at 10 uM.
`CN(C)c1nc(NCCCN2CCc3ccccc32)ncc1F`: the INHIBITION is 55.1%.
Consider `CC(NC(=O)NCCOc1ccc(Cl)cc1)c1nncn1C` (stereo not drawn), for which the INHIBITION is reported as 39.7%.
The value for `Cc1nccn1[C@@H]1CC[C@@H](NC(=O)CCCn2cncn2)[C@H]1O` was 25.071%.
As to `CC(=O)Nc1nc(C2CCN(C(=O)C3CCC3)CC2)cs1`, the INHIBITION is 36.7%.
`Cc1cc(=O)n2c3c(cc(S(=O)(=O)NC4CC4)cc13)CCC2`: the INHIBITION stood at 49.45%.
Consider `CC(C)n1c2ccccc2c2c1cc(C(=O)NC1CC1)n2C(=O)N(C)C`, for which the INHIBITION was found to be 60.2%.
The value for `N#Cc1ccc(N2CCC3(CC2)COCCN3Cc2cccnc2)cc1` was -6.46%.
As to `Cc1csc(C2(NCc3nc(-c4ccco4)no3)CCCC2)n1`, the INHIBITION is given as 62%.
The value for `O=C(c1ccco1)N1CC[C@@H]2O[C@@H](COCC3CCOCC3)CC[C@@H]21` was 68.9%; that for `c1cc2nc(C3CCN(CC4CC4)CC3)nn2cc1N1CCCC1` was 8.47%.
The value for `Cc1csc(N2CCN(C(=O)Cc3cccs3)CC2)n1` was 28.8%.
On to `CN1CCN(CC2(O)CCN(C(=O)CCc3ccccc3F)C2)CC1` (stereo not drawn), for which the INHIBITION stood at 16.705%.
The value for `COc1c(CNC(C)c2sc(C)nc2C)c(C(C)C)nn1C` (stereo not drawn) was 33.7%; that for `CCOCCNS(=O)(=O)c1cc(C)c2nc(O)cc(C)c2c1` was 16.3%; that for `O=C(NCC(F)F)c1cc(-c2ccccc2)nc2ncnn12` was 60.2%.
The value for `O=C(CN1CCOc2ccccc2C1)N1Cc2cnn(CCO)c2C1` was 71.5%; that for `CC(C)CCN(C)Cc1nc2c(cnn2C)c(=O)[nH]1` was -21.05%; that for `CCN1CCC2(CCC1=O)CN(C1CCOCC1)CCN2C` (stereo not drawn) was -10.9%.
Turning to `COc1ccccc1C(O)CNc1c(C#N)c(=O)n(C)c(=O)n1C` (stereo not drawn), the INHIBITION stood at 46.2%.
The value for `CCOCC(=O)NC1(c2cccc(Cl)c2)CC1` was 57.3%; that for `CCc1nnc2n1CCN(C(=O)c1ccc3c(c1)[nH]c(=O)n3C)C2` was 8.38%.
Turning to `NC(=O)C1CCN(C(=O)Cn2ccc3cc(Br)ccc32)CC1`, the INHIBITION was 30.6%.
The value for `COc1cccc(CN2C[C@@H]3COC[C@]3(COCc3ccccn3)C2)c1` was 53.2%; that for `c1ccc(N2CC[C@@H]3CN(Cc4ccncc4)CCO[C@@H]3C2)cc1` was 65.1%; that for `Cc1nc2c(c(NCCc3nc(C)c(Cl)s3)n1)CCNCC2` was 18.5%.
The value for `CCC(=O)N1CCCN(c2cncc(-n3nc(C)cc3C)n2)CC1` was 13.2%; that for `O=C(NCc1ccccn1)c1cnc(C2CCCN2)cn1` (stereo not drawn) was 18.3%; that for `Cc1cc(C(=O)N2CCO[C@H]3[C@H](Oc4ccccn4)CC[C@@H]32)c(C)[nH]1` was 32.1%.
For the molecule `CC(=O)N1CCCC(c2ccc(C(N)=O)cn2)C1` (stereo not drawn), the INHIBITION turned out to be 40%.
The value for `CC(C)OCCOCc1cccc(NC(=O)NCc2cnn(C)c2)c1` was 50.4%; that for `CCN(Cc1cnn(C)c1)C[C@H]1CC[C@@H](Cc2ccc(C)nc2)O1` was 12.9%; that for `Cc1cc(S(=O)(=O)NC(C)(C)CN)c(F)cc1F` was 37.6%.
Turning to `CN(C)CCN(C)C(=O)Cn1cccc2cc(-c3ccc(F)cc3)nc1-2`, the INHIBITION is reported as 26.7%.
The value for `Cc1cccc(-c2nc(N)nc3c2CN(C(=O)c2cc(C)n[nH]2)C3C)c1` (stereo not drawn) was 58.9%; that for `CC(C)CN1CC2(CCN(C(=O)C(O)c3ccccc3Cl)CC2)CC1=O` (stereo not drawn) was 6.88%.
The value for `CNC(=O)COc1ccccc1CNC1CCc2ncnn2C1` (stereo not drawn) was 63.6%; that for `CN(Cc1ccsc1)C(=O)c1cccc(S(=O)(=O)NCC2CCCO2)c1` (stereo not drawn) was 23.4%.
In the case of `CCc1c(C(=O)N2CC(C)OC(C)(C)C2)cnn1-c1ccccn1` (stereo not drawn), the INHIBITION amounted to 2.97%.
For `CCc1nc(CN2CCCC(N(C)Cc3cnc(C)cn3)C2)no1` (stereo not drawn), the INHIBITION was found to be 24.3%.
The value for `Cc1n[nH]c(C)c1CCC(=O)NCC1(O)CCN(c2ccccn2)C1` (stereo not drawn) was 3.48%; that for `CC(C(=O)NCCOc1ccc(F)cc1)n1cncn1` (stereo not drawn) was -44.3%; that for `Fc1cnc(N2CCn3cc(CNc4ccccn4)nc3C2)nc1` was 47.2%.
On to `Cc1ccc(CN(C)C(=O)CN2CC(n3cccn3)C2)o1`, for which the INHIBITION came to 28.4%.
The value for `Cc1ccccc1-n1ncc(C(C)N)c1C` (stereo not drawn) was 58.4%; that for `NC(=O)COc1ccc(CNCc2ccc(F)cc2F)cc1` was 6.8%; that for `Cc1cccc(C(=O)N2CCSCC2)c1NC(=O)c1ccsc1` was 1.56%.
Turning to `Cc1cc(N2CCN(C(=O)c3cnn(C(C)C)c3)CC2)cc(C)n1`, the INHIBITION turned out to be 3%.
With `COCC1c2c(cnn2CC2CC2)CCN1Cc1ccc(OC)cc1` (stereo not drawn), the INHIBITION is 53.1%.
The value for `CCc1nc(C2CCCN2C(=O)c2ccc(N3CCCC3)nn2)no1` (stereo not drawn) was 23.5%; that for `COCC(=O)NC(C)c1cccc(Br)c1` (stereo not drawn) was -60.9%; that for `Cc1cs/c(=N\C(=O)c2c3c(nc4onc(C)c24)CCC3)[nH]1` was 24.1%.
In the case of `c1nc2c(c(N3CCCC(Cn4cncn4)C3)n1)CCC2` (stereo not drawn), the INHIBITION worked out at 29.2%.
As to `CC(C)(NC(=O)CCc1ccco1)c1ccc2c(c1)OCCO2`, the INHIBITION turned out to be 10.6%.
